Bioassay records deposited in PubChem by several laboratories.
Compounds with a hit are over-represented: about 1% of the library has one in this group of screens.
sEH act: soluble epoxide hydrolase activators, primary screen, biochemical, human sEH; 91,000 compounds, 0.04% hits; purified human sEH enzymatic activity, activator screen; Bifunctional epoxide hydrolase 2 (Homo sapiens), P34913; AID 717, 2007; activation, % at 2 µM; in the data active means activation above about 37%
Target sequence (P34913 whole entry, looked up): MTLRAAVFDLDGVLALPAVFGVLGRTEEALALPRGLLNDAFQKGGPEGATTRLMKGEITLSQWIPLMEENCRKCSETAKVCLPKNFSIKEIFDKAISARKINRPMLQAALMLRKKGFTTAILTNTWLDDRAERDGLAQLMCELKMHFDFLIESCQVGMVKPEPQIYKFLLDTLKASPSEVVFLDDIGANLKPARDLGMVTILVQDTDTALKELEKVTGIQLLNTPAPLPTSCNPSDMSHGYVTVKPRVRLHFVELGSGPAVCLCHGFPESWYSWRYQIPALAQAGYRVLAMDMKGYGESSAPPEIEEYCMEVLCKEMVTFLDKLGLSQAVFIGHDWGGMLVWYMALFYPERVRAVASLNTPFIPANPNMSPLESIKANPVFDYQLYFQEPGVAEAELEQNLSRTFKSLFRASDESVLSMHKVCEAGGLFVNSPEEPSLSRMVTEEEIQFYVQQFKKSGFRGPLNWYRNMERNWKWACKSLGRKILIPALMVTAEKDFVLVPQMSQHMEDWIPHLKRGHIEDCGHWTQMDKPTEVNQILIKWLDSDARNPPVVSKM
Plk1 PBD FP: Plk1 polo box domain binding inhibitors, primary screen, biochemical, fluorescence polarization | Plk1 PBD phosphopeptide binding | 97,000 compounds, 0.13% hits | inhibition, %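 (tested at about 20 µM)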; in the data active means inhibition above about 34%, passing the limit was not always enough
EphB4 ephrin blk: EphB4-ephrin-B2 interaction antagonists, primary screen, biochemical, TNYL-RAW peptide probe, fluorescence polarization; Ephrin type-B receptor 4 (Homo sapiens), P54760; EphB4 LBD / TNYL-RAW-Alexa532 peptide; inhibition, % at 7 µM; 97,000 compounds, 0.15% hits; AID 720, 2007;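 active means inhibition above the screen-wide mean inhibition plus 3 SD, cut at about 15% in these data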;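 further: 0% = DMSO wells and 100% = excess unlabeled TNYL-RAW peptide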
PLK1 inh: human PLK1 kinase inhibitors, primary screen, biochemical, TR-FRET; recombinant PLK1 kinase, TR-FRET peptide phosphorylation; inhibition, % at 10 µM; 97,000 compounds, 0.53% hits; AID 619, 2007;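 active means inhibition of 50% or more in the single-concentration screen; inactive means inhibition below 50%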;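 further: 0% = DMSO max control and 100% = H-89 dihydrochloride min control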
sEH inh: soluble epoxide hydrolase inhibitors, primary screen, biochemical, human sEH; Bifunctional epoxide hydrolase 2 (Homo sapiens), P34913; inhibition, % at 2 µM; recombinant human sEH enzymatic activity assay; 91,000 compounds, 0.34% hits; in the data active means inhibition above about 80%
* = called active by the depositor; . = no result given; [ ] = dose if it differs, or a comment.

SMILES	sEH act	Plk1 PBD FP	EphB4 ephrin blk	PLK1 inh	sEH inh
CCN(CC)c1nc(OCCNC(=O)Nc2ccccc2)nc(N(CC)CC)n1	-8	10	4	0	10
Cc1cc2cc(CNC(=O)NC3CCCCC3)ccc2[nH]1	-90	-11	1	-1	90*
N#C/C(=C\c1ccc[nH]1)S(=O)(=O)c1ccccc1	2	3	2	-9	2
O=S(=O)(Cc1ccc(Cl)cc1)c1ccccc1-c1nnc(-c2ccc(Cl)cc2)o1	9	-12	2	-13	-9
COc1ccccc1NS(=O)(=O)c1ccc(OC)c(OC)c1	-1	-11	1	-11	3
C=CCc1cc(C)cc(C)c1OCCn1cncn1	7	20	17*	-6	-9
CCOc1ccc(N(CC(=O)NC(C)CC)S(=O)(=O)c2c(C)noc2C)cc1 (stereo unspecified)	.	18	-4	63*	.
O=C(CCCCCn1c(=S)[nH]c2ccccc2c1=O)NCc1ccc2c(c1)OCO2	-83	12	-6	-14	83*
CCOc1ccc(C2C(C(=O)c3ccco3)=C(O)C(=O)N2CCN(C)C)cc1 (stereo unspecified)	4	-14	0	-14	-2
COc1ccc(C(=O)COc2ccc(NC(C)=O)cc2)cc1	2	-11	3	-7	3
N#CC1=C(N2CCCCC2)c2cc3c(n2C1=O)CCCC3	13	-14	2	-12	-13
CC(C)c1nc2n[nH]c(N)c2c2c1CSC(C)(C)C2	-7	-14	-8	59*	6
CCOC(=O)C1CCN(c2ncnc3c2cnn3-c2ccccc2)CC1	2	2	0	-13	-3
COC(=O)C(NC(C)=O)(Nc1nc2c(C)cc(C)cc2s1)C(F)(F)F (stereo unspecified)	-3	-6	5	-24	3
CCOCC(=O)Nc1nnc(SCCOC)s1	-14	-1	-3	52*	14
CN(C)/C=N/c1ncc(C(=O)c2ccc3ccccc3c2)s1	48*	-22	-1	-13	-49
O=C(O)c1ccc(N2C(=O)C3ON(c4ccccc4)C(c4ccccc4F)C3C2=O)cc1 (stereo unspecified)	44*	-5	-1	-6	-48
COc1ccc(CN(C(=O)c2ccc(-c3ccccc3)[nH]2)C(C(=O)NCC2CCCO2)c2ccc(C)o2)cc1 (stereo unspecified)	15	7	-13	3	-12
CCc1cc2c(=O)[nH]cnc2s1	20	-7	1	-7	-22
Cc1ccccc1OCCCC(=O)Nc1ccc(Br)cc1	-93	13	-1	-5	93*
Cc1nc2ccccc2c(=O)n1/N=C/c1ccc(O)cc1	8	-11	7	-9	-9
Cc1cc(C)c(S(=O)(=O)NCc2cn3c(C)csc3n2)cc1C	20	-1	19*	-19	-19
CCOC(=O)c1sc(NC(=O)c2ccc(Cl)s2)cc1C	-91	10	0	-87	91*
COCCCNc1c2c3c(cccc3[nH]c1=O)C(=O)c1ccccc1-2	17	18	48*[fluorescence artefact?]	-158	-18
CSC1=N/C(=C\c2ccccc2)C(=O)N1C	0	-3	7	-13	-1
SMILES	sEH act	Plk1 PBD FP	EphB4 ephrin blk	PLK1 inh	sEH inh
Cc1cc(Cl)cc(Br)c1OCCCCn1cncn1	-4	-2	7	-4	7
CCCOC(=S)Nc1ccccc1	-15	-12	-7	-11	17
Nc1nc(-c2ccco2)c(-c2ccco2)s1	-3	-3	6	-7	3
Cc1ccc(S(=O)(=O)N=Nc2c(O)[nH]c3ccccc23)cc1	-2	34	-3	-24	4
CC(C)c1ccc(NC(=O)NC2CCN(CC(=O)Nc3cccc4ccccc34)CC2)cc1	-89	25	7	-10	90*
O=C(NCCC1=CCCCC1)C1CCCN(S(=O)(=O)c2ccccc2)C1 (stereo unspecified)	-83	10	6	-15	84*
CC(Cc1cccs1)NC(=O)Nc1ccc(Cl)cc1 (stereo unspecified)	-86	-23	3	-15	87*
Cc1cccc(NC(=O)CSc2nnc(-c3ccc(S(=O)(=O)N4CCCC4)cc3)o2)c1	11	6	17*	1	-12
O=C(CN1C(=O)c2ccccc2S1(=O)=O)Nc1ccc(S(=O)(=O)N2CCCCC2)cc1	-83	15	2	-3	83*
COc1ccc(S(=O)(=O)Cc2ccc(C(=O)N3CCCC3)o2)cc1	2	19	1	-8	1
Cc1ccc(-c2csc(NC(=O)c3cccc(N4C(=O)CCC4=O)c3)n2)o1	.	9	1	67*	.
O=C(CSc1nnc(-c2ccccn2)n1Cc1ccccc1)NC1CCCC1	4	4	16*	4	-2
COCCCNC(=O)c1cc(C(=O)c2c(-c3c(Cl)cccc3Cl)noc2C)c[nH]1	5	-15	-12	-22	-2
COCCNC(=O)CN1CCC(NC(=O)Nc2ccc(C(F)(F)F)cc2)CC1	-89	-4	-2	-8	89*
NNC(=O)c1cnn(Cc2ccccc2)c1N	-86	-8	-5	5	87*
Cn1cc(Cl)c(C(=O)OCC(=O)Nc2ccccc2)n1	9	-4	15*	-9	-7
O=C(NCc1ccccc1)NC1CCCCC1	-58	-21	2	-12	58
Cn1cc(S(=O)(=O)N2CCN(c3ccccc3)CC2)c(=O)n(C)c1=O	5	-1	16*	-17	-7
CN(C)CCCNc1ncnc2c1cnn2-c1ccccc1	-3	23	1	67*	5
CCOC(=O)c1nn(-c2ccccc2)c(=O)c(C#N)c1C	4	7	3	-10	-1
Cc1ccc(S(=O)(=O)N2CCCC(C(=O)NCCC3=CCCCC3)C2)cc1 (stereo unspecified)	-82	28	4	3	82*
Cc1csc(SCC(=O)NCc2cccs2)n1	.	-3	-4	-3	.
CSCCC(NC(=O)OC(C)(C)C)C(=O)NC(C(=O)NC(CC(C)C)C(N)=O)C(C)C (stereo unspecified)	-8	11	6	-3	5
CC(NC(=O)CSc1nnc(-c2cccc(S(=O)(=O)N3CCCCC3)c2)o1)C12CC3CC(CC(C3)C1)C2 (stereo unspecified)	-93	-2	-1	-1	93*
O=C(Cn1ncc2c3ccccc3n(Cc3ccc(F)cc3)c2c1=O)N1CCN(c2ncccn2)CC1	-7	-5	-6	5	10
CC(=O)c1c(C(C)=O)c(C)n(NC(=O)c2ccncc2)c1C	13	9	0	-7	-15
CCOC(=O)c1sc(NC(=O)Nc2ccc(Cl)cc2)cc1C	-92	4	3	-4	92*
